# The whole screen tested about 200,000 compounds, of which about 18,000 (9%) were called active. The sample as a whole holds a higher share of actives than the screen did. Values without a mark were called inactive. No stated cut-off is given here; in the data, active means inhibition above about 50%; inactive means the rest.
# Assay: Leishmania major promastigote growth inhibition, primary screen (AID 1063);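 further: promastigotes grown with compound for 44 hours at 28 °C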
# Settings: Leishmania major promastigotes, resazurin fluorescence viability; at 10 µM; stronger effect = higher value
row,Structure (SMILES),inhibition
1,CCn1nccc1C(=O)Nc1ccc(S(=O)(=O)NC23CC4CC(CC(C4)C2)C3)cc1,47.6%
2,O=C(Nc1ccncc1)c1ccccc1[N+](=O)[O-],11.9%
3,O=C(c1cccc(F)c1)N1CCN(c2ccc([N+](=O)[O-])c3cccnc23)CC1,45.7%
4,CCOC(=O)C1=C(CC)OC(N)=C(C#N)C1c1ccc(F)cc1F (stereo unspecified),11.4%
5,COc1ccc([N+](=O)[O-])cc1NC(=O)COC(=O)/C=C/c1ccco1,-8.41%
6,CCO[C@@H]1OC(C(=O)N2CCOCC2)=C[C@H](C)[C@H]1CCCO,-9.37%
7,CCCCOc1ccc(-c2nnc(-c3ccco3)o2)cc1,-7.38%
8,Cc1cc(/C=C(/C#N)C(=O)Nc2ccc(Cl)cc2)c(C)n1-c1cccnc1,56.9% (active)
9,CCOc1ccccc1C(=O)NCc1ccco1,-8.32%
10,c1ccc(-c2cc(N3CCCCC3)c3ccccc3n2)cc1,43.1%
11,C/C(=N\N)c1c(-c2ccccc2)c2cc(Br)ccc2[nH]c1=O,-1.92%
12,CCOc1ccc(-c2n[nH]c(C)c2-c2ccccn2)c(O)c1,5.25%
13,S=C(NC1CCCCC1)NN1CCOCC1,-1.39%
14,COc1ccc(-c2onc(C)c2-c2ccc3c(c2)OCCO3)c(O)c1,72.5% (active)
15,Fc1ccccc1N=C1Nc2cccc3cccc1c23,8.76%
16,Cc1ccc2c(c1)C1CN(C)CCC1N2C(=S)Nc1ccc(Cl)cc1Cl (stereo unspecified),31.9%
17,CSc1ccc(C(=O)C2CCCN(C(=O)c3ccc(C)nc3)C2)cc1 (stereo unspecified),-4.42%
18,CCOC(=O)Cc1csc(NC(=O)COc2ccc3c(C)cc(=O)oc3c2)n1,13.5%
19,Cc1ccc(C2CC(c3cccc(C)c3)n3nc(N)nc3N2)cc1 (stereo unspecified),67.6% (active)
20,COc1ccc(CN2CCC(c3nc4ccc(Cl)cc4[nH]3)CC2)cc1,95.6% (active)
21,COCCNC(=S)N(Cc1cccnc1)Cc1ccc(OC)c(OC)c1,1.16%
22,COCCNC(=O)CCCn1c(=O)c2ccccc2n(Cc2cccc([N+](=O)[O-])c2)c1=O,4.7%
23,CCCn1c(C(O)c2cc(OC)ccc2OC)nc2ccccc21 (stereo unspecified),19%
24,Cc1cccc(NC(=O)CN2C(=O)c3ccccc3C2=O)c1C,-7.46%

row,Structure (SMILES),inhibition
1,Cc1cccc(NC(=S)NCCN(C2CCCCC2)C2CCCC2)c1,37.4%
2,CN(C)CCCNC(=O)/C=C/c1ccc(OCc2c(F)cccc2Cl)cc1,89.1% (active)
3,CSc1ccc(CN(C)CC(=O)NCc2ccc(F)cc2)cc1,-5.11%
4,COc1ccc(-c2cc(-c3ccc(N)cc3)nc(N)c2C#N)cc1OC,-6.13%
5,COc1ccc(CCNc2nc(-c3cccc(NC(C)=O)c3)cs2)cc1OC,3.47%
6,CCCNS(=O)(=O)c1ccc(CCC(=O)N2CCCC2)cc1,1%
7,CCOC(=O)/C(=N\Nc1ccccc1[N+](=O)[O-])c1csc(Nc2ccccc2)n1,15.4%
8,COCCNc1cc(NCCOC)c([N+](=O)[O-])cc1[N+](=O)[O-],32.9%
9,CC(NC(=S)Nc1ccc(S(N)(=O)=O)cc1)c1ccc2c(c1)OCO2 (stereo unspecified),70% (active)
10,N#Cc1c(NC(=O)C2CCCO2)sc2c1CCCCC2 (stereo unspecified),0.81%
11,Cc1cc(NC(=O)CN2C(=O)NC(CCc3ccccc3)C2=O)no1 (stereo unspecified),4.06%
12,O=C(CC1CCCCC1)NCc1ccc(F)cc1,-12.7%
13,COc1ccc(NC(=S)Nc2ccccc2Cl)cn1,6.52%
14,COc1ccc2c(c1)C(c1cccs1)=NNC(c1cccnc1)=N2,23.7%
15,Cc1cc(C)n2nc(SCC(N)=O)nc2n1,4.1%
16,Cc1ccc(NC(=O)Nc2cccc(C(F)(F)F)c2)nc1,11%
17,CC(C)N1CCC(=NNc2ccc([N+](=O)[O-])cc2S(=O)(=O)N2CCOCC2)CC1,100% (active)
18,O=C(N/N=C/c1ccc([N+](=O)[O-])cc1)C(=O)N1CCCC1,-5.07%
19,COc1ccc(-c2csc3ncnc(Oc4ccc5c(C)cc(=O)oc5c4)c23)cc1,16.6%
20,Cc1cccc(NC(=S)N2CCC(O)CC2)c1C,-2.49%
21,O=C1OCC2=C1C(c1ccccc1)CC(=O)N2c1cccc(F)c1 (stereo unspecified),7.11%
22,CCC(CC)NC(=O)/C=C/c1cccc([N+](=O)[O-])c1,44.7%
23,O=C(NCCCCCCNC(=O)NCc1ccco1)NCc1ccco1,-3.59%
24,COc1ccccc1CSc1ncc(-c2ccc([N+](=O)[O-])cc2)[nH]1,76.4% (active)

row,Structure (SMILES),inhibition
1,O=C(CN1CCOCC1)Nc1c(Cl)cc(Cl)cc1Cl,-3.49%
2,CC(=O)NCCn1c(SCC(=O)Nc2ccc(C)cc2)nc2ccccc2c1=O,0.63%
3,O=c1[nH]c2cccnc2n(CCNc2ncc(C(F)(F)F)cc2Cl)c1=O,-4.9%
4,Fc1ccc2[nH]c3c(N4CCSCC4)ncnc3c2c1,35.5%
5,CC(=O)Nc1ccc(Nc2nc3c(S(=O)(=O)c4ccc(C)c(C)c4)nnn3c3ccccc23)cc1,3.4%
6,CS(=O)(=O)c1sc2nc(-c3ccccc3)cc(-c3ccccc3)c2c1N,3.87%
7,COC(=O)c1ccc(CN2CCN(CCCc3ccccc3)C(CCO)C2)cc1 (stereo unspecified),83.9% (active)
8,Cc1cc(C)c2c3c(sc2n1)C(c1ccccc1)C(C#N)=C(N)O3 (stereo unspecified),100% (active)
9,Cc1cc(C(=O)Cn2cnc3cc([N+](=O)[O-])ccc3c2=O)c(C)n1CC1CCCO1 (stereo unspecified),-3.96%
10,O=C(NCCCn1ccnc1)c1cc(-c2ccccc2)on1,2.53%
11,COC(=O)COc1ccc(S(=O)(=O)N2CCOCC2)cc1,-7.05%
12,Cc1cc(C)n(Cc2cnc(N3CCOCC3)s2)n1,0.31%
13,CC(=O)O[C@]1(C(C)=O)CC[C@H]2[C@@H]3C=C(C)C4=CC(=O)CC[C@]4(C)[C@H]3CC[C@@]21C,69.8% (active)
14,N#CC1=C(N)N(c2ccccc2)C2=C(C(=O)CCC2)C1c1ccccc1 (stereo unspecified),69.2% (active)
15,C/C(=N\NC(=S)NCc1ccccc1)c1ccc(Cl)cc1,1.34%
16,CC(OC(=O)CCc1nc(=O)c2ccccc2n1C)C(=O)NCc1ccc2c(c1)OCO2 (stereo unspecified),-3.8%
17,FC(F)(F)c1cccc(N/N=C/c2ccccc2)c1,-13.1%
18,C/C(CC(=O)N1CCN(C=O)CC1)=N\NC(=O)c1ccc(Br)cc1,-4.54%
19,CCOC(=O)Cc1ncccc1C(=O)Nc1ccc(OC(F)(F)F)cc1,-5.35%
20,CCOC(=O)c1cc2n(c1N)-c1ccccc1C2=O,1.96%
21,COc1ccc2nc(Nc3nc(-c4ccncc4)cs3)sc2c1,7.68%
22,O=C(CCCN1C(=O)/C(=C\c2ccco2)SC1=S)Nc1cccc2ccccc12,30.1%
23,CSc1nc2c(c(=O)[nH]1)C(c1cccc(Cl)c1Cl)CC(=O)N2 (stereo unspecified),-5.68%
24,O=C(Nc1ccccc1C(=O)N1CCOCC1)c1ccc(CSc2ccccc2)cc1,15.2%

row,Structure (SMILES),inhibition
1,CCN1CCN(C(=O)c2ccc(CN(c3ccc(C)c(C)c3)S(C)(=O)=O)cc2)CC1,3.09%
2,CCCCCOC(=O)C1=C(C)Nc2nnnn2C1c1ccc(OC)c(OC)c1OC (stereo unspecified),92.7% (active)
3,Cc1ccccc1CN1C[C@@H]2C[C@@H](c3ccc4nsnc4c3)N3CCC[C@@]23C1=O,78.4% (active)
4,COc1cccc(CNC(=O)Cc2csc(Nc3nc(=S)[nH]c4ccccc34)n2)c1,2.33%
5,Cc1ccc2[nH]c(=O)c(CN3CCCCC3)c(-c3ccccc3)c2c1,6.53%
6,N#Cc1ccc(-c2ccc(F)cc2)nc1Sc1ccccc1,-13%
7,CN1CCCN(C(=O)C2CCCCC2)CC1,0.8%
8,O=C(Nc1ccc2cn[nH]c2c1)c1ccc(S(=O)(=O)N2CCOCC2)cc1,-3.16%
9,O=C(Nc1ccc2ccccc2c1)/C(=C\c1ccc2c(c1)OCO2)NC(=O)c1ccco1,1.7%
10,Cc1cccc(NC(=O)/C(=C\c2ccco2)NC(=O)c2ccccc2)c1,3.51%
11,[O-][n+]1c2c(nn1-c1ccc(Cl)c(Cl)c1)-c1nonc1CC2,13.6%
12,CCOc1ccc(NC(=O)CCS(=O)(=O)c2ccc3c(c2)CCCN3C(=O)CC)cc1,62.8% (active)
13,Cc1cc(C(=O)COc2ccccc2[N+](=O)[O-])c(C)n1-c1cccc(S(=O)(=O)N2CCOCC2)c1,98.9% (active)
14,Cc1cccc(NC(=O)N(Cc2cc3cc(C)cc(C)c3[nH]c2=O)CC2COCCO2)c1 (stereo unspecified),37.5%
15,O=C(c1cc2c(s1)CCC2)N1CCN(c2ccccc2)CC1,93.8% (active)
16,CC(C)Nc1nnc(SCC(=O)/C=C2\N(C)c3ccccc3C2(C)C)s1,2.98%
17,COc1ccc(S(=O)(=O)N2CCC(C(=O)OCC(=O)c3ccccc3)CC2)cc1[N+](=O)[O-],-6.1%
18,Cc1cc(C(=O)Nc2ccccc2N2CCOCC2)c2ccccc2n1,1.07%
19,Cc1nn(C)c(Oc2ccccc2)c1CCNS(=O)(=O)c1ccc(F)cc1,97.5% (active)
20,COC(=O)c1nc(NC(=O)c2ccc(F)cc2)n[nH]1,-2.13%
21,CN1C=CC=C/C1=C1\SC(=S)N(Cc2ccccc2)C1=O,-0.34%
22,CC1=NNC(=O)C1CCC(=O)N/N=C\c1cccc(Cl)c1 (stereo unspecified),0.75%
23,COc1ccc(N2C(=O)C(CC(=O)Nc3ccccc3)N(Cc3ccc(OC)c(OC)c3)C2=O)cc1 (stereo unspecified),-5.05%
24,Cc1ccc(CN2CCN(Cc3ccc(OCCO)cc3)CC2CCO)o1 (stereo unspecified),-4.28%

# — PubChem BioAssay AID1063 (University of Pittsburgh Molecular Library Screening Center, 2008)
